± gives the standard deviation of the averaged measurements. Whole data set: some 33,000 sequences, median “E-score (rank enrichment, -0.5 to 0.5)” near -0.0068, cut for the highest 2% near 0.24. The sample holds the highest values, similar sequences and a random draw of the others, so the mix is not that of the screen.
tested on: muMax20 (Max(13-93) K31hArg/K57hArg, M65Nle); assay: PBM 8-mer E-score (E-score (rank enrichment, -0.5 to 0.5)); higher = stronger preferential binding
Description: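 Protein binding microarray (universal PBM chip covering all 10-mers in fixed probe flanks) with chemically synthesized human Max(13-93) bHLH-LZ analogs (not full-length Max) bearing noncanonical residues (hArg, Tha, Aib, Nle at 65) and aromatic Cys staples. Read-out per 8-mer (and its reverse complement): E-score (rank-based enrichment, -0.5 to 0.5) and Z-score of median probe intensity.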

| Sequence | PBM 8-mer E-score |
| --- | --- |
| AATGCGTA | 0.0783 ± 0.035 |
| AGATATGA | 0.028 ± 0.0086 |
| ATCCTAAG | -0.054 ± 0.025 |
| CAGTCCGG | -0.297 ± 0.023 |
| GATAAGCC | -0.111 ± 0.075 |
| CCATAGTA | 0.0366 ± 0.064 |
| CCAACAGA | -0.00227 ± 0.052 |
| AGTATACT | 0.258 ± 0.04 |
| AATAATGG | 0.0129 ± 0.086 |
| CACGAATG | 0.101 ± 0.063 |
| GTTACCTA | 0.0231 ± 0.039 |
| ACGTGTAG | 0.19 ± 0.087 |
| CAAGGTGG | -0.0168 ± 0.088 |
| ATTCACAG | -0.0684 ± 0.13 |
| ATTGCTGG | -0.0565 ± 0.13 |
| GTGTCTAA | 0.0915 ± 0.069 |
| GTATAAAC | 0.137 ± 0.05 |
| CCATAACA | 0.141 ± 0.035 |
| GATTATAA | 0.242 ± 0.016 |
| ATGTGATA | 0.24 ± 0.12 |
| GAAGAACA | 0.127 ± 0.031 |
| AAAACAAG | 0.111 ± 0.034 |
| CCTGTATA | 0.116 ± 0.042 |
| CGAAACAG | -0.176 ± 0.0078 |
| AAAACAGT | 0.252 ± 0.029 |

| Sequence | PBM 8-mer E-score |
| --- | --- |
| CATGTGCA | 0.292 ± 0.063 |
| AACCCCCA | -0.337 ± 0.0059 |
| CCATAGAC | -0.0388 ± 0.035 |
| AATGTTGA | -0.00564 ± 0.1 |
| ACATATCG | 0.046 ± 0.074 |
| ACCCAACC | 0.0711 ± 0.054 |
| CTTATATC | 0.137 ± 0.08 |
| CCCACGCC | -0.00197 ± 0.078 |
| GACATCCC | -0.00641 ± 0.062 |
| AAAAACGC | 0.0604 ± 0.015 |
| GGAAATAA | 0.154 ± 0.013 |
| CGCAGAGA | -0.0723 ± 0.14 |
| AAGGCGGA | -0.113 ± 0.044 |
| CCACCAAG | -0.0933 ± 0.014 |
| ACATGTTA | 0.241 ± 0.085 |
| GAATTCCA | 0.017 ± 0.13 |
| AATGACAC | 0.161 ± 0.056 |
| AAATAAAA | 0.252 ± 0.023 |
| GATAATTA | 0.127 ± 0.021 |
| AGAAATAA | 0.259 ± 0.097 |
| CTTCTCAA | 0.0152 ± 0.1 |
| ATTCATTA | 0.177 ± 0.078 |
| ACGCTACA | 0.255 ± 0.047 |
| CATACCAG | 0.0299 ± 0.094 |
| TAAACAAA | 0.184 ± 0.008 |

| Sequence | PBM 8-mer E-score |
| --- | --- |
| AACACATT | 0.0928 ± 0.081 |
| CATAGTCA | 0.05 ± 0.035 |
| GAGATGTA | 0.104 ± 0.017 |
| GCGGAGCA | -0.239 ± 0.06 |
| TTACTAAA | 0.123 ± 0.07 |
| GCGTCAAA | -0.0402 ± 0.15 |
| AGCATTAT | 0.262 ± 0.048 |
| CTTATATA | 0.226 ± 0.043 |
| GAGCAGCC | -0.196 ± 0.0049 |
| ACCATATC | 0.0503 ± 0.19 |
| CACCAGGG | -0.137 ± 0.034 |
| GAGGAGCC | -0.1 ± 0.084 |
| TAAATCAA | 0.261 ± 0.01 |
| ATCCAGAT | 0.0236 ± 0.27 |
| CTAATGTA | 0.1481 ± 0.0014 |
| GAAACCCC | -0.0104 ± 0.014 |
| ATCTAACA | 0.0591 ± 0.057 |
| CTGTGAGC | -0.113 ± 0.058 |
| CAAACCCA | 0.212 ± 0.0064 |
| CCGAGGAA | 0.0622 ± 0.053 |
| GTATGAGA | 0.161 ± 0.072 |
| CGAATTAA | 0.106 ± 0.11 |
| CCCTGCAC | -0.03728 ± 0.00027 |
| CATGTATA | 0.228 ± 0.034 |
| GCATGTCC | 0.00639 ± 0.093 |

| Sequence | PBM 8-mer E-score |
| --- | --- |
| AATTGCCT | 0.00671 ± 0.018 |
| TAATGTAA | 0.252 ± 0.024 |
| GGGAACGA | -0.0255 ± 0.026 |
| ACTACACA | 0.315 ± 0.053 |
| CCATGTTC | -0.0553 ± 0.12 |
| ATTATTTC | 0.186 ± 0.039 |
| GACATGTA | 0.24 ± 0.067 |
| GACAATAC | 0.21 ± 0.021 |
| CCATACAG | -0.0198 ± 0.047 |
| ACAAAAAC | 0.178 ± 0.055 |
| CGTTATAC | 0.036 ± 0.026 |
| GTTAGATA | 0.164 ± 0.13 |
| AAGATATC | 0.155 ± 0.027 |
| AAATCAAG | 0.141 ± 0.028 |
| CAACGTGG | 0.11 ± 0.046 |
| GTCAGGAA | -0.0169 ± 0.068 |
| ACCAATTC | -0.0667 ± 0.11 |
| AAGGATAT | 0.247 ± 0.062 |
| ATTACAGC | -0.00666 ± 0.05 |
| ACATCGTA | 0.101 ± 0.015 |
| ACGTGTTG | 0.299 ± 0.081 |
| CTAATATA | 0.214 ± 0.0087 |
| GAGGCAAA | 0.154 ± 0.077 |
| CTCCATTC | 0.102 ± 0.029 |
| ACCGCTAC | -0.215 ± 0.034 |

| Sequence | PBM 8-mer E-score |
| --- | --- |
| AACTTCTA | -0.0177 ± 0.042 |
| GCGACTAC | -0.0421 ± 0.049 |
| AGCACGCG | 0.238 ± 0.13 |
| GTATTACA | 0.3133 ± 0.0018 |
| CCGATGGA | -0.246 ± 0.043 |
| GCACATAA | 0.151 ± 0.038 |
| AAGTCACT | 0.24 ± 0.12 |
| TCCCCGCA | -0.0761 ± 0.035 |
| ATCACGTA | 0.144 ± 0.055 |
| CCAAGTGG | -0.15414 ± 2.1e-05 |
| AACCCGCC | -0.0715 ± 0.029 |
| CTACATAC | 0.178 ± 0.042 |
| AACGTGTC | 0.145 ± 0.043 |
| CATATAGA | 0.145 ± 0.049 |
| GGGTGGTA | -0.00184 ± 0.074 |
| ACGTGGCA | 0.256 ± 0.033 |
| ATGTAAAA | 0.221 ± 0.049 |
| AATTTGAA | 0.149 ± 0.027 |
| CGCAAGTC | -0.182 ± 0.004 |
| ATCCAGCC | -0.09 ± 0.07 |
| ATTGCAAA | 0.0872 ± 0.083 |
| ATATACAC | 0.169 ± 0.004 |
| AAGGTTAT | -0.0312 ± 0.054 |
| TTAAAGAA | 0.17 ± 0.072 |
| ATACTTTA | 0.279 ± 0.0074 |

| Sequence | PBM 8-mer E-score |
| --- | --- |
| ATAAGGTA | 0.244 ± 0.019 |
| CTATGCCC | -0.0261 ± 0.02 |
| TATAACAA | 0.258 ± 0.015 |
| CGAGTGTC | -0.179 ± 0.053 |
| ACGTGTAT | 0.386 ± 0.031 |
| ATGCTCGA | 0.0908 ± 0.059 |
| ACATACGA | 0.239 ± 0.035 |
| GATAGTCA | 0.117 ± 0.051 |
| CGCACTAG | -0.0251 ± 0.025 |
| CCTCCACG | -0.0554 ± 0.048 |
| GACACATA | 0.139 ± 0.071 |
| CAGACGCG | -0.145 ± 0.18 |
| AGCGTTTG | -0.169 ± 0.14 |
| ACCGGAGC | -0.286 ± 0.0054 |
| TATTAAAA | 0.226 ± 0.062 |
| AAATGTAA | 0.157 ± 0.049 |
| GTTAAATA | 0.283 ± 0.032 |
| AGTATAAA | 0.213 ± 0.011 |
| ACATAGTA | 0.0946 ± 0.04 |
| GTGTTCTA | 0.169 ± 0.024 |
| ATTTACCC | 0.0541 ± 0.029 |
| GCATGTTA | 0.116 ± 0.14 |
| GACGTGAC | 0.0637 ± 0.034 |
| ATTATATG | 0.251 ± 0.03 |
| ACAAAACG | 0.187 ± 0.013 |

| Sequence | PBM 8-mer E-score |
| --- | --- |
| CACAAAAC | 0.165 ± 0.027 |
| CCAGAAAC | -0.112 ± 0.092 |
| AGGCGCGC | 0.115 ± 0.0093 |
| CGTGTATC | 0.238 ± 0.025 |
| GAAAAAAA | 0.255 ± 0.013 |
| CCCGCGCA | -0.124 ± 0.031 |
| TAGATCTA | 0.0708 ± 0.14 |
| AGATTCGG | -0.118 ± 0.032 |
| CCTTCGAC | -0.147 ± 0.0063 |
| GGGATGGA | 0.0386 ± 0.042 |
| AGATGTGA | 0.11 ± 0.04 |
| ACAAAAAT | 0.241 ± 0.05 |
| GAACGAAA | 0.0569 ± 0.079 |
| AATAAAAT | 0.0637 ± 0.011 |
| CCTTATTC | -0.029 ± 0.059 |
| TGAACAAA | 0.00782 ± 0.029 |
| ATGCAACG | 0.251 ± 0.079 |
| ATGTCACA | 0.131 ± 0.002 |
| AAAGGCCG | 0.275 ± 0.088 |
| AGAGCATA | 0.0465 ± 0.086 |
| ATAAATAC | 0.263 ± 0.071 |
| GCTTGACC | -0.013 ± 0.069 |

Reference: the supplement of paper PMC12636033
